Shown are actives, neighbours in structure and some others; about 15% of the full set was active somewhere.
HCMV antiviral: human cytomegalovirus inhibition. HFF cells, HCMV-luciferase reporter, 72 h; hits give low values. activity change, negative = inhibition, % at 57.5 µM. 410,000 tested, 4.5% active. AID 1259415; in the data active = activity change below about -60%; inconclusive = no clear call, values can overlap the other calls; inactive = above about -39%; also: % is scaled to controls: 0 for no effect and ±100 for the full control effect
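Compounds were evaluated in HFFs infected with an HCMV luciferase reporter virus (MOI 1 PFU/cell). Luciferase in lysates collected 72 h post infection served as the replication measure.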
HCV inh: inhibitors of hepatitis C virus infection; Huh7.5.1 HCVcc-Cre infection, luciferase reporter, 44 h; Potency, µM (highest dose often 41.8 µM), for inactives: at the top dose activity change, negative = inhibition, most hits filed as inhibitors; 340,000 tested, 3.4% active; also: potency is read from the fitted curve at half-maximal effect; % is scaled to controls: 0 for no effect and ±100 for the full control effect
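Infectious HCVcc-Cre (~0.5 moi) was added to cells just after compound, with cells seeded 4 h earlier at 1,000 per well. Luciferase activity after 44 h culture reported infection; substrate was incubated 15 min at room temperature before reading.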
Pf growth 96h: P. falciparum growth inhibition at 96 hours. P. falciparum luciferase reporter growth, 96 h. Potency, µM (highest dose often 28.7 µM), without a hit: top-dose activity change, negative = inhibition, usual class: inhibitors. 320,000 tested, 6.9% active; also: potency is read from the fitted curve at half-maximal effect; % is scaled to controls: 0 for no effect and ±100 for the full control effect
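Plates of compound plus infected erythrocytes (2% hematocrit, 0.05% parasitemia final) incubate 96 hours, 37 C, 5% CO2. Detection reagent added; reduced luminescence from the parasites' luciferase reporter flags inhibition.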
Pf growth 48h: inhibits P. falciparum growth in the first generation, 48 h; P. falciparum luciferase growth in erythrocytes, 48 h; Potency, µM (series often up to 28.7 µM), inactives show at the highest dose activity change, negative = inhibition, usual class: inhibitors; 310,000 tested, 5.9% active; AID 504832; also: potency is read from the fitted curve at half-maximal effect; % is scaled to controls: 0 for no effect and ±100 for the full control effect
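Luminescence readout; reporter = integrated firefly luciferase in P. falciparum. RBC culture at 2% hematocrit, 0.1% parasitemia final, 37 C/5% CO2; decreased signal taken as growth inhibition.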
SARS PLP yeast: blocks SARS-CoV papain-like protease in a yeast assay. Potency, µM (titrated, usually from 32.9 µM), for the others: top-dose activity, positive = growth rescue, hits mostly activators. S. cerevisiae expressing SARS-CoV PLpro, growth rescue. 330,000 tested, 0.19% active; calls by dose curve; also: potency is read from the fitted curve at half-maximal effect; 0% is about no effect; nearly all actives have a fitted effect of over 55% in size
Sm TGR inh: S. mansoni TGR enzyme inhibition; purified TGR, DTNB reduction, TNB absorbance 405 nm; Q962Y6; 360,000 tested, 3% active; Potency, µM (titrated, usually from 114 µM), inactives show at the highest dose activity change, negative = inhibition, actives largely listed as inhibitors; AID 485364; also: potency is read from the fitted curve at half-maximal effect; % is scaled to controls: 0 for no effect and ±100 for the full control effect; nearly all actives have a fitted effect of over 60% in size
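Kinetic colorimetric format: TGR-catalysed, NADPH-driven DTNB reduction monitored via TNB absorbance. Enzyme dispensed at 20 nM; compound exposure 15 min at room temperature before reaction start.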
Active calls of the source: *; ? = inconclusive; / = no result given; [ ] = dose if it differs, or a comment. Unless noted, calls follow the shape of the dose curve; as a rule, active = well fitted curve in the direction sought with a large enough effect; inconclusive = small, poorly fitted or top-dose-only effect, or another doubt; inactive = no such curve, though single readings can be large; an effect the other way counts as inactive or inconclusive.

SMILES	HCMV antiviral	HCV inh	Pf growth 96h	Pf growth 48h	SARS PLP yeast	Sm TGR inh
O=C(c1noc2c1CCCCC2)N1CCN(c2cccc(C(F)(F)F)c2)CC1	-77.8*	/	/	/	/	0.2%
CC(=O)C1=CCC(c2ccc(C)o2)N(S(=O)(=O)c2ccc(C)cc2)C1 (stereo not given)	19.8	/	/	/	/	/
COc1ccc(/C=C/C(=O)c2cc3cccc(OC)c3oc2=O)cc1	4.9	-27.0%	7.8%	0.0%	0.3%	-0.8%
CCNC(=O)CSC1=N/C(=C\c2ccc(O)c(OCC)c2)C(=O)N1c1ccc(OC(F)F)cc1	-70.5*	-20.1%	-3.5%	?	-3.0%	-6.5%
COC(=O)CC(c1ccc(C#N)cc1)n1c(C)ccc1C (stereo not given)	-12.7	0.5%	13.1µM*	9.28µM*	-0.4%	?
C[N+]12CCC(CC1)C(C(O)(c1ccccc1)c1cccs1)C2 (stereo not given)	-8.4	6.0%	2.62µM*	11.7µM*	-0.6%	0.0%
O=C1c2oc3ccccc3c(=O)c2C(c2cccnc2)N1CCCN1CCOCC1 (stereo not given)	2.5	7.4%	17.1%	13.2%	5.1%	44.7µM*
O=C(Cc1ccccc1)OC(COCc1ccccc1)CN1CCOCC1 (stereo not given)	-88.2*	8.1%	17.7%	-4.1%	0.5%	-5.3%
O=C(C1CCC(CNS(=O)(=O)c2cccc3cccnc23)CC1)N1CCCC1 (stereo not given)	-24.1	-3.9%	13.1µM*	-2.4%	6.8%	-9.8%
COc1cc(OC)cc(C(=O)NCCNC(=O)c2ccccn2)c1	-14.3	9.0%	18.5%	-5.2%	0.9%	-3.6%
O=c1cc(-c2ccc(O)cc2)oc2cc(O[C@@H]3O[C@H](CO)[C@@H](O)[C@H](O)[C@H]3O[C@@H]3OC[C@](O)(CO)[C@H]3O)cc(O)c12	-8.9	-1.0%[8.37 µM]	?	10.4µM*	-9.7%	-7.2%
Cc1ccc(NC(=O)/C=C\C(=O)O)c([N+](=O)[O-])c1	34.0	-4.1%	39.1%	-1.6%	6.5%	?
COC(=O)C1=C(c2ccc(F)cc2F)C[C@@H]2CC[C@H]1N2C(=O)NCc1ccco1	24.0	-8.3%	-18.9%	?	-1.2%	?
O=C(NC(=O)c1cnccc1C(F)(F)F)Nc1ccccc1	-22.0	3.5%	29.8%	-5.9%	-1.8%	-3.1%
O=C(NCc1c(O)ccc2ccccc12)c1ccccc1	32.0	-17.3%	10.4µM*	?	-2.9%	-3.6%
CN1CC(c2ccccc2)C2(SC(=S)N(Cc3ccco3)C2=O)C12C(=O)Nc1ccccc12 (stereo not given)	-101.5*	7.08µM*	/	11.7µM*	-32.4%	-12.6%
Cc1ccc(NC(=O)CCS(=O)(=O)c2cccc3nsnc23)c(C)c1	2.4	/	/	/	/	-2.5%
COc1ccc2c(c1)cc(C)c1nnc(SCC(=O)N3CCN(C(=O)c4ccco4)CC3)n12	/	-21.6%	11.5%	-19.7%	-5.5%	?
Cc1ccccc1-c1nc(-c2ccc(NC(=O)c3ccc4c(c3)OCO4)cc2)no1	-78.6*	?	52.1%	/	-7.6%	-1.9%
CCN(CC)C(=O)c1[nH]cnc1C(=O)NC1CCN(C(=O)OC(C)(C)C)CC1	-3.6	?	36.1%	?	-1.3%	-6.5%
COc1cc2c(cc1OC)C(Cc1ccc(O)cc1)NCC2 (stereo not given)	-78.5*	-2.9%	-22.1%	1.6%	11.2%	-5.5%
CCOC(=O)Cc1csc(SCC(=O)N2CCN(c3ccccc3)CC2)n1	26.4	0.6%	/	/	-3.6%	/
N#CC12CCCCC1CC1CCCCC1(C#N)N2Cc1ccccn1 (stereo not given)	-4.0	27.5%	9.28µM*	?	5.5%	-14.3%
O=[N+]([O-])c1cc(CN2CCN(c3cccc(C(F)(F)F)c3)CC2)c2cccnc2c1O	-76.3*	3.98µM*	?	0.828µM*	-21.4%	-26.9%
Cc1ccc(-c2nc(CS(=O)CC(=O)NCc3ccccc3)c(C)o2)cc1 (stereo not given)	20.7	-10.8%	-38.4%	/	7.7%	39.8µM*
SMILES	HCMV antiviral	HCV inh	Pf growth 96h	Pf growth 48h	SARS PLP yeast	Sm TGR inh
O=C1NCCOC(=O)[C@@H](Cc2ccc(F)cc2)C/C=C\C[C@@H]1CC(=O)N(CCO)Cc1ccccc1	-5.1	?	/	/	0.6%	/
CC(=O)N1CCN(S(=O)(=O)c2cccc(C(=O)NNC(=O)COc3ccc(Cl)cc3C)c2)CC1	/	2.2%	5.7%	?	1.0%	0.8%
Clc1ccc(OCc2nc3ccccc3n2Cc2ccccc2)c(Cl)c1	51.9	/	/	/	/	-7.1%
COc1ccc(OC)c(NC(=O)C2=C(C)C(=O)OC23CCN(C(C)C)CC3)c1	23.2	/	/	/	/	?
CC[C@@H](C)[C@H](C(CC(=O)N1CCCC1[C@@H](OC)[C@H](C)C(=O)N[C@H](Cc1ccccc1)c1nccs1)OC)N(C)C(=O)[C@H](NC(=O)[C@@H](C(C)C)N(C)C)C(C)C (stereo not given in full)	-90.7*	-39.7%	/	/	/	/
Cc1ccc(C)c(C(=O)COC(=O)c2n[nH]c3ccccc23)c1	-60.7*	-26.7%	/	/	-11.5%	/
O=C(Nn1c(-c2ccc(Br)cc2)nc2ccccc2c1=O)c1ccncc1	-15.3	3.6%	28.3%	11.6%	1.6%	8.7%
c1ccc(CNc2nc3ccccc3c3nc(-c4ccccc4)nn23)cc1	-1.4	/	/	/	/	2.7%
CC1CCc2c(sc(NC(=O)Cc3ccccc3)c2C(=O)Nc2ccc(Cl)cc2)C1 (stereo not given)	16.0	/	/	/	/	-12.2%
CC(C)(CNC(=O)c1ccc(-c2ccccc2Cl)o1)N1CCOCC1	29.5	-2.2%	94.8%	86.7%	-0.6%	0.6%
O=C(Nc1ccc(F)cc1F)c1cccn(Cc2ccccc2)c1=O	?	-26.1%	81.1%	14.7µM*	0.1%	-5.7%
C=CCn1c2ccccc2c(=O)c2cc(C#Cc3ccsc3)ccc21	/	/	0.329µM*	0.0465µM*	-11.9%	?
COc1ccc(CNC(=O)COC(=O)c2ccc(S(=O)(=O)NCc3ccco3)cc2)cc1	51.0	-17.1%	/	/	-0.6%	/
COc1ccc(C2c3c(-c4ccccc4O)n[nH]c3C(=O)N2CCc2ccc(OC)c(OC)c2)cc1 (stereo not given)	-32.2	?	45.8%	7.38µM*	5.9%	0.0%
COc1cccc(C(=O)Nc2cccc(C(C)=O)c2)c1	29.0	-12.9%	220.2%	205.9%	0.7%	2.9%
Cc1ccccc1Oc1ncnc(N)c1[N+](=O)[O-]	-32.8	4.0%	?	-3.1%	-2.3%	-2.6%
CC(C)CCn1c(N)c(C(=O)NCc2cccs2)c2nc3ccccc3nc21	-18.7	14.1µM*	?	0.828µM*	-8.0%	5.5%
COc1ccc(Br)cc1C(=O)Nc1ccc(NC(=O)c2ccco2)cc1	/	-14.0%	42.3%	/	10.2%	-9.1%
COc1ccc2[nH]c3c(NCCCOC(C)C)ncnc3c2c1	85.5	11.2µM*	-55.9%	-81.1%	1.7%	-2.2%
Oc1ccc(C[C@H]2NCCc3cc(O)c(O)cc32)cc1O	11.2	21.9%	?	?	-2.6%	17.8µM*
Oc1[nH]c2ccc(Br)cc2c1N=NC(=S)NCC1CCCO1 (stereo not given)	?	11.2µM*	?	5.86µM*	0.5%	-0.3%

High-throughput results: PubChem BioAssay, National Center for Advancing Translational Sciences (NCATS)
